Test results taken from paper PMC7862700, “An all-to-all approach to the identification of sequence-specific readers for epigenetic DNA modifications on cytosine”.

Key:
Test in all cases: DAPPL (digital affinity profiling via proximity ligation, sequencing); 10 mM Tris-HCl pH 7.5, 50 mM NaCl, 1 mM DTT, 4% glycerol, room temperature, 30 min; GST-TFs on glutathione beads, 16-mer random dsDNA library, 0.1% formaldehyde crosslink after washing; high values mean tight binding
FEV = molecular target: T1, FEV (Homo sapiens, UniProt Q99581 1-238); conditions: protein: recombinant; tags: N-terminal GST; dsDNA, one strand shown
T1 sequence: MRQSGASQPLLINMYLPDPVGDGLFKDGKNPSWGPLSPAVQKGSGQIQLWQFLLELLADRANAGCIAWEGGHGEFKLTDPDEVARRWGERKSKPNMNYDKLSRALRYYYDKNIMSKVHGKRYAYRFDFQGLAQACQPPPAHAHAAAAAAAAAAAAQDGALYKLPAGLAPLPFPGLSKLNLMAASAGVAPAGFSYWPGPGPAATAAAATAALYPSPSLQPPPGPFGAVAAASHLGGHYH
Outline: (§1)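 Human transcription factors fused to GST were expressed in yeast, captured on glutathione beads, given DNA barcodes and pooled with a GST-only negative control. Pools were incubated with 200 nmole of a 16-mer random double-stranded DNA library in Tris/NaCl/DTT/glycerol buffer at room temperature for 30 min. They were then washed, crosslinked with 0.1% formaldehyde, proximity-ligated (BsaI/T4 ligase, 1 h, 37 °C), PCR-amplified and sequenced on an Illumina NextSeq500. Binding signal is each 6-mer's read frequency for a factor divided by its frequency for the GST control.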

ETV5 = ETV5 (Homo sapiens, UniProt P41161 1-510); conditions: protein: recombinant; tags: N-terminal GST; dsDNA, one strand shown
Outline: as §1

HSF1 = HSF1 (Homo sapiens, UniProt Q00613 1-529); conditions: protein: recombinant; tags: N-terminal GST; chain copies: 3; dsDNA, one strand shown
Outline: as §1

SPIC = molecular target: T2, SPIC (Homo sapiens, UniProt Q8N5J4 1-248); conditions: protein: recombinant; tags: N-terminal GST; dsDNA, one strand shown
T2 sequence: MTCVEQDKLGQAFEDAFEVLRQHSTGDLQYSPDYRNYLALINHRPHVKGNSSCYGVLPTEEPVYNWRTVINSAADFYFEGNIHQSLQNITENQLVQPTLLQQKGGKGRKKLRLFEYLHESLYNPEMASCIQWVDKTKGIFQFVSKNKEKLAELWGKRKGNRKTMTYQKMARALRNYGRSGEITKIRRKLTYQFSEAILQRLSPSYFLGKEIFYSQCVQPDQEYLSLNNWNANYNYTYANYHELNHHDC
Outline: as §1

ELF4 = ELF4 (Homo sapiens, UniProt Q99607 1-663); conditions: protein: recombinant; tags: N-terminal GST; dsDNA, one strand shown
Outline: as §1

ELK4 = molecular target: T3, ELK4 (Homo sapiens, UniProt P28324-2 1-405); conditions: protein: recombinant; tags: N-terminal GST; dsDNA, one strand shown
T3 sequence: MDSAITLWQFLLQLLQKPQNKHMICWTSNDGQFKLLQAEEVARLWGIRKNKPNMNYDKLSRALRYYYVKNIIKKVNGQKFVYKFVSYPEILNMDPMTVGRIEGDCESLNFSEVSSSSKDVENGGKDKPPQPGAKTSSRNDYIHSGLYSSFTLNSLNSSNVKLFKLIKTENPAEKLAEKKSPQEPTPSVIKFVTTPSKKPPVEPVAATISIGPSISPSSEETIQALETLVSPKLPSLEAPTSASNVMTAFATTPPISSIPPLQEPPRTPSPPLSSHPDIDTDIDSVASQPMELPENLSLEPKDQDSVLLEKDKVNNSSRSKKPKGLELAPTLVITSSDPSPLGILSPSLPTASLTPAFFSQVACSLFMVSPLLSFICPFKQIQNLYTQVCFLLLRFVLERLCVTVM
Outline: as §1

ETV2 = molecular target: T4, ETV2 (Homo sapiens, UniProt O00321 1-342); conditions: protein: recombinant; tags: N-terminal GST; dsDNA, one strand shown
T4 sequence: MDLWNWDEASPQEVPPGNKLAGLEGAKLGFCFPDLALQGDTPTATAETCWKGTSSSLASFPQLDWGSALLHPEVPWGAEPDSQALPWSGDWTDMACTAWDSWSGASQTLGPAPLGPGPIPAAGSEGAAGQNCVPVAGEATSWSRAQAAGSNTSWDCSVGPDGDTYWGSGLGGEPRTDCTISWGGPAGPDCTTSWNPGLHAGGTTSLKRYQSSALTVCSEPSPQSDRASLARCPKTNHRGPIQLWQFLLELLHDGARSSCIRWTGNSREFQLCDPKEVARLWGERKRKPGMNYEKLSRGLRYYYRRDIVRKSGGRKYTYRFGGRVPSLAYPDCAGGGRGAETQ
Outline: as §1

ELF3 = molecular target: T5, ELF3 (Homo sapiens, UniProt P78545 1-371); conditions: protein: recombinant; tags: N-terminal GST; dsDNA, one strand shown
T5 sequence: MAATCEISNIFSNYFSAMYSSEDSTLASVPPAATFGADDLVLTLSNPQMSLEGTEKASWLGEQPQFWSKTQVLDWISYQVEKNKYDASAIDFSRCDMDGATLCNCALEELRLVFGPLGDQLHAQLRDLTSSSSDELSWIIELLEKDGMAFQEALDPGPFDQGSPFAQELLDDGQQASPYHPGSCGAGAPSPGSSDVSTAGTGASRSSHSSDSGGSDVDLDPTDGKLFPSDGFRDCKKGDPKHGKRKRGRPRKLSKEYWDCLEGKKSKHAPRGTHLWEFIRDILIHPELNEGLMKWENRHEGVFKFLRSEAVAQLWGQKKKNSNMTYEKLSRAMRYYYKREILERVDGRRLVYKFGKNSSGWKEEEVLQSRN
Outline: as §1

ETV1 = ETV1 (Homo sapiens, UniProt P50549 1-477); conditions: protein: recombinant; tags: N-terminal GST; dsDNA, one strand shown
Outline: as §1

HSF1, sequence (Q00613 whole entry): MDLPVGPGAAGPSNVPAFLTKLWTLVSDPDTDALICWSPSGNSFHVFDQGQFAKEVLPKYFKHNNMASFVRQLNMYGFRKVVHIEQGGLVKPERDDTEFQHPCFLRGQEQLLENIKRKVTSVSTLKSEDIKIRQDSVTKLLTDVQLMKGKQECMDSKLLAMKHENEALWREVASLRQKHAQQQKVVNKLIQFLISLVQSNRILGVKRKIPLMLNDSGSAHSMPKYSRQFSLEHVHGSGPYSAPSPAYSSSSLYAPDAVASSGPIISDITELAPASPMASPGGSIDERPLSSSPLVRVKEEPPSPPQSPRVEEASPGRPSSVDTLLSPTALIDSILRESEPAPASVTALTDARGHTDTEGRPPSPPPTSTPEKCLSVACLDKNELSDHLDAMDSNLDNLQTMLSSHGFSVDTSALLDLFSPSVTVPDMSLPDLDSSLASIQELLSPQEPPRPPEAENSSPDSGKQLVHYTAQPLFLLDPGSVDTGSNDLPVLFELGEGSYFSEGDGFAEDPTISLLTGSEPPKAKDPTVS
ETV1, sequence (P50549 whole entry): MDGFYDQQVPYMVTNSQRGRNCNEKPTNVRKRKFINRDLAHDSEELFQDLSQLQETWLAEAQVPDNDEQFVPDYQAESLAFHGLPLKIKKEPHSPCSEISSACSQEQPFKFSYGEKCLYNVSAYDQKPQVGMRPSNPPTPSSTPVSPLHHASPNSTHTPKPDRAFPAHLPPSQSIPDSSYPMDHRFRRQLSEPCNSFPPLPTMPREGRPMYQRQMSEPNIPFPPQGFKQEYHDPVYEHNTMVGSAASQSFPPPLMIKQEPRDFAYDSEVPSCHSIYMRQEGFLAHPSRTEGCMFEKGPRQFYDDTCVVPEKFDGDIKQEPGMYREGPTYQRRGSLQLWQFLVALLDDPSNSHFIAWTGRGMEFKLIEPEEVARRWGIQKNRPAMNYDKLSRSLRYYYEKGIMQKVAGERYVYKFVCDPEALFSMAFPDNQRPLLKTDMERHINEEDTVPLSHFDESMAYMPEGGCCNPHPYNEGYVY
ETV5, sequence (P41161 whole entry): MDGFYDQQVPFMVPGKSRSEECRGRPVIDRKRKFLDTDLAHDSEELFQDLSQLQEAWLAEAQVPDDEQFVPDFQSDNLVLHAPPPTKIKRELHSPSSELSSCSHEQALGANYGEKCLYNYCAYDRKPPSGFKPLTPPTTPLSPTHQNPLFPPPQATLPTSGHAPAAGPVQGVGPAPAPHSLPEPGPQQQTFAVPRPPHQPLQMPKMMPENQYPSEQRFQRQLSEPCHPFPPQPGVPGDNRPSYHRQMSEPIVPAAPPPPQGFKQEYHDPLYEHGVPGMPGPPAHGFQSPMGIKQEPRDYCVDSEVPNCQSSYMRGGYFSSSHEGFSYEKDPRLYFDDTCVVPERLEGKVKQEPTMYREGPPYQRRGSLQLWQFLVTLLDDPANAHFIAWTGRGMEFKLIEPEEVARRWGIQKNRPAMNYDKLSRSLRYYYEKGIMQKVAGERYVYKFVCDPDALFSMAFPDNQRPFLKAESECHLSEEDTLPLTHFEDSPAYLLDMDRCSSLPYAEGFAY
ELF4, sequence (Q99607 whole entry): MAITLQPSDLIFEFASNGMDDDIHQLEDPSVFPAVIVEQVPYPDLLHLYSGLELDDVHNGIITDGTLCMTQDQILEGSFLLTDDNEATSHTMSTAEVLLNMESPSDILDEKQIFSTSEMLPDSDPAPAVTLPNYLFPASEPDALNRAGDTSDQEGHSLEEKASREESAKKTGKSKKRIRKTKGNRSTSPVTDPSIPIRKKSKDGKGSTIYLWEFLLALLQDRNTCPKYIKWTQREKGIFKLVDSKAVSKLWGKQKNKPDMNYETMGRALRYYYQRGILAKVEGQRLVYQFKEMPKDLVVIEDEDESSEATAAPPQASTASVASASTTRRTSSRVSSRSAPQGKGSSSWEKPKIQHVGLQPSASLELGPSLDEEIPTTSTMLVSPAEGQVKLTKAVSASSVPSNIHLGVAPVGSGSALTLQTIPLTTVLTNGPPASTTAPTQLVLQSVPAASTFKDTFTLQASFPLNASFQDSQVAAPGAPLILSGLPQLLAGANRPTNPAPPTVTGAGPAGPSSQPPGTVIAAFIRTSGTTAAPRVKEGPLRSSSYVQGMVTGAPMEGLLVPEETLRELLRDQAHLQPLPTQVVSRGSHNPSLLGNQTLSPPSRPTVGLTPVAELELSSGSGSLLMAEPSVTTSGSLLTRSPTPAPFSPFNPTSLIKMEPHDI

Row | Sequence | binding signal (FEV) | binding signal (ETV5) | binding signal (HSF1) | binding signal (SPIC) | binding signal (ELF4) | binding signal (ELK4) | binding signal (ETV2) | binding signal (ELF3) | binding signal (ETV1)
1 | AACTTG | 1.17 fold enrichment (6-mer frequency, TF over GST control) | 1.14 fold enrichment (6-mer frequency, TF over GST control) | 1.09 fold enrichment (6-mer frequency, TF over GST control) | 1.27 fold enrichment (6-mer frequency, TF over GST control) | 1.28 fold enrichment (6-mer frequency, TF over GST control) | 1.11 fold enrichment (6-mer frequency, TF over GST control) | 1.12 fold enrichment (6-mer frequency, TF over GST control) | 1.19 fold enrichment (6-mer frequency, TF over GST control) | 1.05 fold enrichment (6-mer frequency, TF over GST control)
2 | AACAGC | 1.14 fold enrichment (6-mer frequency, TF over GST control) | 1.09 fold enrichment (6-mer frequency, TF over GST control) | 1 fold enrichment (6-mer frequency, TF over GST control) | 1.05 fold enrichment (6-mer frequency, TF over GST control) | 1.15 fold enrichment (6-mer frequency, TF over GST control) | 1.2 fold enrichment (6-mer frequency, TF over GST control) | 1.12 fold enrichment (6-mer frequency, TF over GST control) | 1.1 fold enrichment (6-mer frequency, TF over GST control) | 1.11 fold enrichment (6-mer frequency, TF over GST control)
3 | GAAGTA | 2.05 fold enrichment (6-mer frequency, TF over GST control) | 2.16 fold enrichment (6-mer frequency, TF over GST control) | 1.02 fold enrichment (6-mer frequency, TF over GST control) | 2.19 fold enrichment (6-mer frequency, TF over GST control) | 1.74 fold enrichment (6-mer frequency, TF over GST control) | 1.71 fold enrichment (6-mer frequency, TF over GST control) | 1.89 fold enrichment (6-mer frequency, TF over GST control) | 2.08 fold enrichment (6-mer frequency, TF over GST control) | 2.11 fold enrichment (6-mer frequency, TF over GST control)
4 | TGGTAC | 1.07 fold enrichment (6-mer frequency, TF over GST control) | 1.2 fold enrichment (6-mer frequency, TF over GST control) | 1.04 fold enrichment (6-mer frequency, TF over GST control) | 1.14 fold enrichment (6-mer frequency, TF over GST control) | 1.08 fold enrichment (6-mer frequency, TF over GST control) | 1.11 fold enrichment (6-mer frequency, TF over GST control) | 1.15 fold enrichment (6-mer frequency, TF over GST control) | 1.07 fold enrichment (6-mer frequency, TF over GST control) | 1.19 fold enrichment (6-mer frequency, TF over GST control)
5 | GATGCC | 1.41 fold enrichment (6-mer frequency, TF over GST control) | 1.46 fold enrichment (6-mer frequency, TF over GST control) | 1.08 fold enrichment (6-mer frequency, TF over GST control) | 1.22 fold enrichment (6-mer frequency, TF over GST control) | 1.31 fold enrichment (6-mer frequency, TF over GST control) | 1.42 fold enrichment (6-mer frequency, TF over GST control) | 1.28 fold enrichment (6-mer frequency, TF over GST control) | 1.4 fold enrichment (6-mer frequency, TF over GST control) | 1.36 fold enrichment (6-mer frequency, TF over GST control)
6 | GAAAAA | 1.09 fold enrichment (6-mer frequency, TF over GST control) | 1.13 fold enrichment (6-mer frequency, TF over GST control) | 1.41 fold enrichment (6-mer frequency, TF over GST control) | 1.15 fold enrichment (6-mer frequency, TF over GST control) | 1.17 fold enrichment (6-mer frequency, TF over GST control) | 1.09 fold enrichment (6-mer frequency, TF over GST control) | 1.15 fold enrichment (6-mer frequency, TF over GST control) | 1.2 fold enrichment (6-mer frequency, TF over GST control) | 1.09 fold enrichment (6-mer frequency, TF over GST control)
7 | GTTCAC | 1.3 fold enrichment (6-mer frequency, TF over GST control) | 1.2 fold enrichment (6-mer frequency, TF over GST control) | 1.06 fold enrichment (6-mer frequency, TF over GST control) | 1.09 fold enrichment (6-mer frequency, TF over GST control) | 1.25 fold enrichment (6-mer frequency, TF over GST control) | 1.29 fold enrichment (6-mer frequency, TF over GST control) | 1.22 fold enrichment (6-mer frequency, TF over GST control) | 1.12 fold enrichment (6-mer frequency, TF over GST control) | 1.19 fold enrichment (6-mer frequency, TF over GST control)
8 | TCGCAC | 1.12 fold enrichment (6-mer frequency, TF over GST control) | 1.01 fold enrichment (6-mer frequency, TF over GST control) | 1.03 fold enrichment (6-mer frequency, TF over GST control) | 1.06 fold enrichment (6-mer frequency, TF over GST control) | 1.13 fold enrichment (6-mer frequency, TF over GST control) | 1.08 fold enrichment (6-mer frequency, TF over GST control) | 1.07 fold enrichment (6-mer frequency, TF over GST control) | 1.18 fold enrichment (6-mer frequency, TF over GST control) | 1.04 fold enrichment (6-mer frequency, TF over GST control)
9 | GCTCGT | 1.06 fold enrichment (6-mer frequency, TF over GST control) | 1.17 fold enrichment (6-mer frequency, TF over GST control) | 1.07 fold enrichment (6-mer frequency, TF over GST control) | 1.14 fold enrichment (6-mer frequency, TF over GST control) | 1.24 fold enrichment (6-mer frequency, TF over GST control) | 1.11 fold enrichment (6-mer frequency, TF over GST control) | 1.29 fold enrichment (6-mer frequency, TF over GST control) | 1.16 fold enrichment (6-mer frequency, TF over GST control) | 1.15 fold enrichment (6-mer frequency, TF over GST control)
10 | GACCTC | 1.41 fold enrichment (6-mer frequency, TF over GST control) | 1.42 fold enrichment (6-mer frequency, TF over GST control) | 1.17 fold enrichment (6-mer frequency, TF over GST control) | 1.18 fold enrichment (6-mer frequency, TF over GST control) | 1.4 fold enrichment (6-mer frequency, TF over GST control) | 1.38 fold enrichment (6-mer frequency, TF over GST control) | 1.51 fold enrichment (6-mer frequency, TF over GST control) | 1.45 fold enrichment (6-mer frequency, TF over GST control) | 1.38 fold enrichment (6-mer frequency, TF over GST control)
11 | ACGAAC | 1.15 fold enrichment (6-mer frequency, TF over GST control) | 1.22 fold enrichment (6-mer frequency, TF over GST control) | 1.19 fold enrichment (6-mer frequency, TF over GST control) | 1.07 fold enrichment (6-mer frequency, TF over GST control) | 1.22 fold enrichment (6-mer frequency, TF over GST control) | 1.18 fold enrichment (6-mer frequency, TF over GST control) | 1.18 fold enrichment (6-mer frequency, TF over GST control) | 1.22 fold enrichment (6-mer frequency, TF over GST control) | 1.09 fold enrichment (6-mer frequency, TF over GST control)
12 | CCGACA | 1.31 fold enrichment (6-mer frequency, TF over GST control) | 1.24 fold enrichment (6-mer frequency, TF over GST control) | 1.03 fold enrichment (6-mer frequency, TF over GST control) | 1.34 fold enrichment (6-mer frequency, TF over GST control) | 1.13 fold enrichment (6-mer frequency, TF over GST control) | 1.14 fold enrichment (6-mer frequency, TF over GST control) | 1.32 fold enrichment (6-mer frequency, TF over GST control) | 1.18 fold enrichment (6-mer frequency, TF over GST control) | 1.28 fold enrichment (6-mer frequency, TF over GST control)
13 | GTGCTC | 1.11 fold enrichment (6-mer frequency, TF over GST control) | 1.15 fold enrichment (6-mer frequency, TF over GST control) | 1.05 fold enrichment (6-mer frequency, TF over GST control) | 1.21 fold enrichment (6-mer frequency, TF over GST control) | 1.12 fold enrichment (6-mer frequency, TF over GST control) | 1.05 fold enrichment (6-mer frequency, TF over GST control) | 1.16 fold enrichment (6-mer frequency, TF over GST control) | 1.26 fold enrichment (6-mer frequency, TF over GST control) | 1.29 fold enrichment (6-mer frequency, TF over GST control)
